Laboratory results taken from ChEMBL document CHEMBL3988442, “University of Dundee, Small-Polar-MMV Screening Library” (2021).
About 1,200 (3.2%) of roughly 38,000 compounds showed an effect of 50% or more. The median lay at about -58%. Many of the other results were omitted from the sample, so strong results are more common in it than they were.

Test system: Plasmodium falciparum
Experiment: Calibr Malaria Delayed Death Assay SOP
Format: functional, organism-based
Set-up: scale not given: in the data most compounds retested in dose-response had high values
Settings: concentration 4.99e-06 (unit not given; other assays of the set use mol/L)

Compound	Percent Effect
CCc1ncnc2c1CCN(S(=O)(=O)CC)CC2	-41.95%
O=C(O)C(F)(F)F.O=C(c1cocn1)N1C[C@H]2CCC[C@@]2(COc2ccccn2)C1	50.75%
COc1cccc(CN2CCCC(Nc3cccc(F)c3)C2)c1O (stereo unspecified)	66.55%
CO[C@H]1CCN(Cc2c(C)noc2C)[C@@H]2CN(Cc3ccncc3)C[C@H]12.O=C(O)C(F)(F)F.O=C(O)C(F)(F)F.O=C(O)C(F)(F)F	-5.39%
CCc1nc(CN2CCCC(N(C)CCn3cccn3)C2)no1 (stereo unspecified)	-71.81%
CSCc1cc(F)ccc1CNC(=O)N1CCC[C@@H]1CO	-21.18%
CNC(=O)COC(=O)c1ccn(-c2ccc(Cl)c(Cl)c2)n1	-33.36%
Cc1c(C(=O)NCC(C)(C)S(C)(=O)=O)cccc1-c1ccccn1	-72.33%
O=C(C(CNCc1ccccc1O)c1ccccc1)N1CCOCC1 (stereo unspecified)	14.02%
COC(=O)c1ccc(CNC(C)(C)c2ccccc2OC)o1	-1.138%
O=C1CCCN1Cc1nnc2n1CCCN(C(=O)c1ccc[nH]1)C2	-52.27%
O=C(C1CC2(CCNCC2)CN1)N1CCN(c2ccccc2)CC1 (stereo unspecified)	-125.3%
Cc1nnsc1C(=O)NCc1cccnc1N(C)Cc1ccccc1	-61.52%
COc1ccc(CNC(C)c2ccc(Cl)c(Cl)c2)c(OC)c1OC (stereo unspecified)	65.05%
Clc1ccccc1C1(c2ccnc(-c3ccncc3)n2)CCNCC1	82.92%
Cc1nc(CN(C)C2CCN(Cc3nc4c(F)cccc4[nH]3)C2)no1 (stereo unspecified)	-2.567%
CC(NC(=O)CSCC(N)=O)c1ccc(Oc2ccccc2)cc1 (stereo unspecified)	-26.87%
O=C(N1CCCC1)N1CCC2(CCCN(CCOc3ccccc3)C2)C1.O=C(O)C(F)(F)F (stereo unspecified)	-4.272%
CC(C)n1[nH]c(=O)c2c1NC(=O)CC2c1ccncc1 (stereo unspecified)	-11.96%

Compound	Percent Effect
O=C(NCCc1nccs1)N1CCC(n2cccc2)CC1	-128.4%
Cl.NC(CC1CCCC1)c1ccccc1 (stereo unspecified)	67%
COC[C@@H]1CCC[C@]12CN(S(=O)(=O)c1cn(C)cn1)CCO2	-139.4%
CC(=O)N1CCC(Oc2ccc(Cl)cc2C(=O)N2CCCO2)CC1	-31.72%
CC(C)C1CCC(N2CCN(CCCS(C)(=O)=O)CC2)CC1 (stereo unspecified)	11.68%
CCCn1ncc(CN(Cc2cccnc2)Cc2ccsc2)c1C	-140.4%
CN(Cc1cc2cc(F)ccc2[nH]1)C(=O)C1CC(=O)N(C2CCCC2)C1 (stereo unspecified)	12.79%
NCC1(c2cccc(C(F)(F)F)c2)CCCCC1	-1.273%
O=C(O)C(F)(F)F.O=C(O)C(F)(F)F.c1cnc(N2CC3(CCN(Cc4ccncc4)C3)C2)nc1	-113.7%
Cc1c(Br)cccc1C(=O)NCC1CCNCC1.Cl	-131.1%
COCC1c2nnn(C)c2CCN1C(=O)Cc1ccccn1 (stereo unspecified)	-28.75%
Clc1ccccc1C1(c2ccnc(-c3ncccn3)n2)CCNCC1	-58.98%
Cc1cc(CN2CCC3(CC2)CC(Nc2ncccn2)CO3)nn1C.O=C(O)C(F)(F)F (stereo unspecified)	-11.8%
COC(=O)NCCC(=O)NCC1(c2cccc(Cl)c2)CC1	-27.72%
CCn1nc2c(cc1=O)CN(c1ncnc3sccc13)CC2	2.158%
c1cnn(CC2CN(Cc3nc(-c4ccoc4)no3)CCO2)c1 (stereo unspecified)	-25.36%
Cc1cccc(CS(=O)(=O)NCC(O)Cc2ccccc2)c1 (stereo unspecified)	-12.6%
Cc1ccc(CN2Cc3nccn3CC(Cn3cncn3)C2)s1.O=C(O)C(F)(F)F (stereo unspecified)	-180.8%
CCc1ccc2nc(NCCCN(CCO)CCO)cc(C)c2c1	83.32%

Compound	Percent Effect
COc1ccc(C2CCCCCN2Cc2cn(C)nc2C)cc1 (stereo unspecified)	-0.1987%
Cc1cc(C[C@@H]2CCC[C@H]2NCc2ccc(C(F)(F)F)cc2)on1.O=C(O)CC(O)(CC(=O)O)C(=O)O	-14.83%
O=C(c1cc2c(F)cccc2[nH]1)N1CCC(Nc2cccnn2)CC1	-107.1%
CCN(CC)C(CNCc1ccc(O)cc1)c1ccco1 (stereo unspecified)	37.38%
CSc1nc2ncc3c(=O)n(CCN4CCCCC4)ccc3n2n1	-81.14%
Cc1ccc(C(CNCc2cccc3c2OCO3)N2CCOCC2)o1 (stereo unspecified)	65.56%
COCCN(C)C[C@@H]1CN(C(=O)c2cccc(Cl)c2)C[C@@H]1CO	-171.8%
CC(C)NC(=O)C1CCN(C(C)C(=O)N2CCc3sccc3C2)CC1 (stereo unspecified)	-19.38%
CC(Oc1ccc2c(c1)OCO2)C(=O)Nc1ccon1 (stereo unspecified)	-56.4%
Cc1nc(C)c(C)c(N2CCC(NCCOc3ccccc3)CC2)n1	61.44%
O=C(Nc1cnn(Cc2ccc(F)cc2Cl)c1)C1CC1	-1.724%
CN(C)CCN(C)C(=O)Cc1ccc2c(c1)OCCO2.O=C(O)CC(O)(CC(=O)O)C(=O)O	-18.25%
OCCNc1nc(Nc2ccccc2)c2nccnc2n1	-38.96%
COC[C@H]1CN(CC2CC2)C(=O)[C@@H]2CCN(Cc3ccoc3)CC[C@H]12.O=C(O)C(F)(F)F	-86.79%
CC(C)(C)OC(=O)NC1CCCN(Cc2cccc(O)c2)C1 (stereo unspecified)	51.54%
CC(C)Cc1cc(-c2cc(-c3ccc[nH]3)nc(N)c2C#N)n[nH]1	60.25%
CCCN1CCN(CC(O)c2ccc(OC(F)(F)F)cc2)CC1 (stereo unspecified)	42.81%
Cc1ccc([C@]2(O)CC[C@H]3CN(Cc4cccc(F)c4F)C[C@H]32)nc1.O=C(O)CC(O)(CC(=O)O)C(=O)O	43.22%
